# From PubChem BioAssay AID1159580 (chemical genetic matrix, 2015)
# Among all 5,500 compounds or so, about 2,000 (36%) were called active. Inconclusive results (about 18%) are left out. The list shows a part of the results. Values without a mark were called inactive. Cut-off read from the data, not from the text of the source: active = normalized growth mostly below about 0.91 (no sharp cut-off); inconclusive = no clear call, values can overlap the other calls; inactive = mostly above about 0.92.
# Assay: chemical genetic growth profiling, strain panel (AID 1159580);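 note: tested at 20 µM; growth read once vehicle control cultures reached saturation at 30 °C; 1 = growth at the plate median or of vehicle wells; lower values mean less growth of the strain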
# Conditions: growth OD
smiles,measurement,setting,value
C#CCCCCCCCCCCCC(O)CC(O)CO (configuration not stated),normalized growth,"S. cerevisiae deletion strains, locus YJR075W, strain HOC1, hits give low values",0.987
same,normalized growth,"S. cerevisiae deletion strains, locus YKL009W, strain mrt4, hits give low values",1
same,normalized growth,"S. cerevisiae deletion strains, locus YKL068W, hits give low values",1.01
same,normalized growth,"S. cerevisiae deletion strains, locus YKL085W, strain MDH1 (second series), hits give low values",1.01
same,normalized growth,"S. cerevisiae deletion strains, locus YKL085W, strain MDH1, hits give low values",1.01
same,normalized growth,"S. cerevisiae deletion strains, locus YKL160W, strain elf1, hits give low values",0.97
same,normalized growth,"S. cerevisiae deletion strains, locus YKL190W, strain CNB1, hits give low values",0.999
same,normalized growth,"S. cerevisiae deletion strains, locus YKR001C, strain vps1, hits give low values",1
same,normalized growth,"S. cerevisiae deletion strains, locus YKR026C, strain gcn3, hits give low values",0.982
same,normalized growth,"S. cerevisiae deletion strains, locus YKR091W, strain srl3, hits give low values",0.979
same,normalized growth,"S. cerevisiae deletion strains, locus YLL001W, strain dnm1, hits give low values",0.961
same,normalized growth,"S. cerevisiae deletion strains, locus YLL026W, hits give low values",0.993
same,normalized growth,"S. cerevisiae deletion strains, locus YLL041C, strain sdh2, hits give low values",0.986
same,normalized growth,"S. cerevisiae deletion strains, locus YLR027C, strain aat2, hits give low values",0.986
same,normalized growth,"S. cerevisiae deletion strains, locus YLR039C, strain RIC1, hits give low values",1.08
same,normalized growth,"S. cerevisiae deletion strains, locus YLR058C, strain SHM2, hits give low values",1
same,normalized growth,"S. cerevisiae deletion strains, locus YLR102C, strain apc9, hits give low values",1.01
same,normalized growth,"S. cerevisiae deletion strains, locus YLR113W, strain HOG1, hits give low values",0.832 (active)
same,normalized growth,"S. cerevisiae deletion strains, locus YLR221C, strain rsa3, hits give low values",0.974
same,normalized growth,"S. cerevisiae deletion strains, locus YLR258W, strain gsy2, hits give low values",0.99
same,normalized growth,"S. cerevisiae deletion strains, locus YLR262C, strain YPT6 (second series), hits give low values",0.966
same,normalized growth,"S. cerevisiae deletion strains, locus YLR262C, strain YPT6, hits give low values",1.07
same,normalized growth,"S. cerevisiae deletion strains, locus YLR268W, strain sec22, hits give low values",1
same,normalized growth,"S. cerevisiae deletion strains, locus YLR320W, strain mms22, hits give low values",0.946
same,normalized growth,"S. cerevisiae deletion strains, locus YLR330W, strain CHS5, hits give low values",0.99
same,normalized growth,"S. cerevisiae deletion strains, locus YLR342W, strain FKS1 (second series), hits give low values",0.975
same,normalized growth,"S. cerevisiae deletion strains, locus YLR342W, strain FKS1, hits give low values",0.985
same,normalized growth,"S. cerevisiae deletion strains, locus YLR357W, strain rsc2, hits give low values",0.954
same,normalized growth,"S. cerevisiae deletion strains, locus YLR370C, strain arc18, hits give low values",0.985
same,normalized growth,"S. cerevisiae deletion strains, locus YLR371W, strain rom2, hits give low values",1.01
same,normalized growth,"S. cerevisiae deletion strains, locus YLR384C, strain iki3, hits give low values",0.98
same,normalized growth,"S. cerevisiae deletion strains, locus YLR418C, strain cdc73, hits give low values",1.02
same,normalized growth,"S. cerevisiae deletion strains, locus YML016C, strain PPZ1, hits give low values",1
same,normalized growth,"S. cerevisiae deletion strains, locus YML032C, strain rad52, hits give low values",1.02
same,normalized growth,"S. cerevisiae deletion strains, locus YML120C, strain ndi1, hits give low values",0.986
same,normalized growth,"S. cerevisiae deletion strains, locus YML124C, strain tub3, hits give low values",1.01
same,normalized growth,"S. cerevisiae deletion strains, locus YMR058W, strain fet3, hits give low values",0.991
same,normalized growth,"S. cerevisiae deletion strains, locus YMR078C, strain ctf18, hits give low values",1
same,normalized growth,"S. cerevisiae deletion strains, locus YMR125W, strain sto1, hits give low values",0.967
same,normalized growth,"S. cerevisiae deletion strains, locus YMR129W, hits give low values",0.988
same,normalized growth,"S. cerevisiae deletion strains, locus YMR205C, strain PFK2, hits give low values",0.962
same,normalized growth,"S. cerevisiae deletion strains, locus YMR223W, strain ubp8, hits give low values",1.01
same,normalized growth,"S. cerevisiae deletion strains, locus YMR231W, strain pep5, hits give low values",0.974
same,normalized growth,"S. cerevisiae deletion strains, locus YMR263W, strain SAP30, hits give low values",1
same,normalized growth,"S. cerevisiae deletion strains, locus YMR307W, strain GAS1, hits give low values",1.19
same,normalized growth,"S. cerevisiae deletion strains, locus YNL067W, strain RPL9B, hits give low values",0.987
same,normalized growth,"S. cerevisiae deletion strains, locus YNL071W, strain lat1, hits give low values",0.988
same,normalized growth,"S. cerevisiae deletion strains, locus YNL128W, strain TEP1, hits give low values",1.01
same,normalized growth,"S. cerevisiae deletion strains, locus YNL153C, strain GIM3, hits give low values",1
same,normalized growth,"S. cerevisiae deletion strains, locus YNL183C, strain NPR1, hits give low values",0.774 (active)
same,normalized growth,"S. cerevisiae deletion strains, locus YNL209W, strain ssb2, hits give low values",0.996
same,normalized growth,"S. cerevisiae deletion strains, locus YNL233W, strain BNI4, hits give low values",0.991
same,normalized growth,"S. cerevisiae deletion strains, locus YNL248C, strain rpa49, hits give low values",0.97
same,normalized growth,"S. cerevisiae deletion strains, locus YNL250W, strain rad50, hits give low values",1.03
same,normalized growth,"S. cerevisiae deletion strains, locus YNL271C, strain bni1, hits give low values",1.02
same,normalized growth,"S. cerevisiae deletion strains, locus YNL298W, strain CLA4, hits give low values",1.01
same,normalized growth,"S. cerevisiae deletion strains, locus YNL307C, strain MCK1, hits give low values",0.98
same,normalized growth,"S. cerevisiae deletion strains, locus YNL322C, strain KRE1 (second series), hits give low values",0.978
same,normalized growth,"S. cerevisiae deletion strains, locus YNL322C, strain KRE1, hits give low values",1
same,normalized growth,"S. cerevisiae deletion strains, locus YNR049C, strain mso1, hits give low values",0.992
same,normalized growth,"S. cerevisiae deletion strains, locus YNR052C, strain pop2, hits give low values",1.01
same,normalized growth,"S. cerevisiae deletion strains, locus YOL006C, strain TOP1, hits give low values",0.96
same,normalized growth,"S. cerevisiae deletion strains, locus YOL012C, strain htz1",0.976
same,normalized growth,"S. cerevisiae deletion strains, locus YOL147C, strain pex11, hits give low values",1
same,normalized growth,"S. cerevisiae deletion strains, locus YOR001W, strain rrp6, hits give low values",0.998
same,normalized growth,"S. cerevisiae deletion strains, locus YOR061W, strain CKA2, hits give low values",0.921
same,normalized growth,"S. cerevisiae deletion strains, locus YOR069W, strain VPS5, hits give low values",1
same,normalized growth,"S. cerevisiae deletion strains, locus YOR070C, strain gyp1, hits give low values",0.977
same,normalized growth,"S. cerevisiae deletion strains, locus YOR080W, strain dia2, hits give low values",0.994
same,normalized growth,"S. cerevisiae deletion strains, locus YOR083W, strain WHI5, hits give low values",0.95
same,normalized growth,"S. cerevisiae deletion strains, locus YOR106W, strain vam3, hits give low values",0.977
same,normalized growth,"S. cerevisiae deletion strains, locus YOR136W, strain idh2, hits give low values",0.998
same,normalized growth,"S. cerevisiae deletion strains, locus YOR144C, strain elg1, hits give low values",1.01
same,normalized growth,"S. cerevisiae deletion strains, locus YOR184W, strain ser1, hits give low values",1.01
same,normalized growth,"S. cerevisiae deletion strains, locus YOR231W, strain MKK1, hits give low values",0.851 (active)
same,normalized growth,"S. cerevisiae deletion strains, locus YOR265W, strain rbl2, hits give low values",0.99
same,normalized growth,"S. cerevisiae deletion strains, locus YOR270C, strain vph1, hits give low values",0.944
same,normalized growth,"S. cerevisiae deletion strains, locus YOR290C, strain snf2, hits give low values",0.948
same,normalized growth,"S. cerevisiae deletion strains, locus YOR316C, strain cot1, hits give low values",1.01
same,normalized growth,"S. cerevisiae deletion strains, locus YPL051W, strain arl3, hits give low values",0.989
same,normalized growth,"S. cerevisiae deletion strains, locus YPL055C, strain LGE1, hits give low values",0.994
same,normalized growth,"S. cerevisiae deletion strains, locus YPL078C, strain atp4, hits give low values",0.981
same,normalized growth,"S. cerevisiae deletion strains, locus YPL106C, strain sse1, hits give low values",0.981
same,normalized growth,"S. cerevisiae deletion strains, locus YPL240C, strain hsp82, hits give low values",0.998
same,normalized growth,"S. cerevisiae deletion strains, locus YPL241C, strain CIN2, hits give low values",1
same,normalized growth,"S. cerevisiae deletion strains, locus YPL256C, strain CLN2, hits give low values",0.881
same,normalized growth,"S. cerevisiae deletion strains, locus YPR119W, strain clb2, hits give low values",1.01
same,normalized growth,"S. cerevisiae deletion strains, locus YPR141C, strain kar3, hits give low values",1.04
same,normalized growth,"S. cerevisiae deletion strains, locus YPR163C, strain tif3, hits give low values",0.997
same,normalized growth,"S. cerevisiae deletion strains, locus YPR167C, strain met16, hits give low values",1.01
same,normalized growth,"S. cerevisiae deletion strains, strain wtn01, hits give low values",1.01
same,normalized growth,"S. cerevisiae strains, strain wild type, hits give low values",0.992
